Consider 36 compounds from PubChem BioAssay (NCI).

The nature of assay [1]: NCI Yeast Anticancer Drug Screen. Data for the rad50 strain (AID 155).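 Note: 0% = growth of vehicle-only cultures of the same strain.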 To be noted: S. cerevisiae rad50 strain growth inhibition, hits give high values; at 50.0 µM unless noted. The method, boiled down:
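Compounds were tested on a yeast strain with an engineered DNA damage repair alteration; the reported value is growth inhibition normalised to vehicle treatment.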

Assay [2] can be described thus: NCI Yeast Anticancer Drug Screen. Data for the mec2-1 strain (AID 157). The settings on record: S. cerevisiae mec2-1 strain, hits give high values; at 50.0 µM unless noted. Put shortly: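 Growth inhibition is read against vehicle-treated controls after compound exposure of the mec2-1 yeast strain, which is defective in DNA damage repair or cell cycle control.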
A short description of assay [3]: NCI Yeast Anticancer Drug Screen. Data for the sgs1 mgt1 strain (AID 161).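 Note: 0% = growth of cultures given vehicle only.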 To be noted: S. cerevisiae sgs1 mgt1 strain, hits give high values; at 50.0 µM unless noted. The method, boiled down: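 Percent growth inhibition was derived by comparing compound-exposed mutant yeast with vehicle-exposed cultures. The strain carries alterations in DNA damage repair.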
Assay [4] is described as follows: NCI Yeast Anticancer Drug Screen. Data for the cln2 rad14 strain (AID 165).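 Note: 0% = growth equal to vehicle treated cultures.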 The settings on record: S. cerevisiae cln2 rad14 strain, hits give high values; at 50.0 µM unless noted. Put shortly:
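Growth inhibition, relative to vehicle-treated controls, is the read-out. The test organism is a yeast strain with defined genetic alterations, cln2 rad14.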

Assay [5] in a line: NCI Yeast Anticancer Drug Screen. Data for the bub3 strain (AID 167). The settings on record: S. cerevisiae bub3 mutant strain, hits give high values; at 50.0 µM unless noted. The method, boiled down: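 Growth of a checkpoint-deficient yeast mutant is measured after compound exposure. Values represent inhibition relative to vehicle.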
Assay [6] is described as follows: NCI Yeast Anticancer Drug Screen. Data for the mlh1 rad18 strain (AID 175). The settings on record: S. cerevisiae mlh1 rad18 strain growth inhibition, hits give high values; at 50.0 µM unless noted. Put shortly:
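Cells of a genetically altered yeast strain, deficient in DNA damage repair, were treated with compound. Their growth was then compared with that of vehicle-treated cultures to give inhibition.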

SMILES strings stand for the structures. Where “and” joins values, the source holds several entries; their conditions need not be identical. Identical values can stand only once. The panel holds about 79,000 compounds, 15% with a hit somewhere; the sample as a whole holds those more often. Values without a mark were called inactive. Calls of active or inactive are those of the source. Cut-off read from the data, not from the text of the source: active = growth inhibition above about 70%; inactive = the rest.

Regarding `COCS(=O)(=O)c1ccccc1`, the growth inhibition in assay [1] was 2.55%; in assay [2], -6.1%; in assay [3] it was 11.8%; in assay [4], 14.3%; in assay [5], 6.55%; in assay [6], 0.15%.

Consider `CCNC(=O)c1ccccc1S(C)=O` (stereo unspecified), for which the growth inhibition is -18.8% in assay [1]; -19.3% in assay [2]; -17.9% in assay [3]; -8.25% in assay [4]; -9.15% in assay [5]; -20.1% in assay [6].

Regarding `Fc1ccccc1C1SCc2nc3cc4ccccc4cc3n21` (stereo unspecified), the growth inhibition is -33.6% in assay [1]; -17.8% in assay [2]; 0.95% in assay [3]; -1.45% in assay [4]; -0.95% in assay [5]; 40% in assay [6].

For `Clc1ccc(-c2cn3c(nc4ccccc43)c(-c3ccccc3)n2)cc1`, the growth inhibition in assay [1] was -7.65%; in assay [2] it was 1.4%; in assay [3], -10.1%; in assay [4], 2.35%; in assay [5], -22.5%; in assay [6], -16%.

On to `CC1CC(C)OC(C(Br)CBr)O1` (stereo unspecified), for which the growth inhibition is 5.05% in assay [1]; -10.9% in assay [2]; -4.8% in assay [3]; 15% in assay [4]; -13.9% in assay [5]; 12.1% in assay [6].

In the case of `CC(=O)OCC(OC(C)=O)C(OC(C)=O)C(/C=N/N(C(C)=O)S(=O)(=O)c1ccc(/C=C2\NC(=O)NC2=O)cc1)OC(C)=O` (stereo unspecified), the growth inhibition in assay [1] is -42.5%; in assay [2], -23.6%; in assay [3], -34.6%; in assay [4] it was -2.45%; in assay [5], -18.9%; in assay [6], -25.6%.

Consider `C/C(=C\C(=O)c1ccc(Sc2ccccc2)cc1)c1ccc(Sc2ccccc2)cc1`, for which the growth inhibition in assay [1] was 25.1%; in assay [2] it was -4.85%; in assay [3], 6.15%; in assay [4], -17.6%; in assay [5], 24.1%; in assay [6] it was 21.2%.

`CC1C(c2ccccc2)OCCN1C(=S)Nc1ccccc1` (stereo unspecified): the growth inhibition in assay [1] was 34.9%; in assay [2] it was 34.2%; in assay [3] it was 45.6%; in assay [4], -16.6%; in assay [5] it was 35.2%; in assay [6], 25.4%.

`O=C(COc1ccc(Cl)cc1)N1CCN(C(=O)COc2ccc(Cl)cc2)c2ccccc21`: the growth inhibition in assay [1] was 11.7%; in assay [2] it was 3.05%; in assay [3], 23.9%; in assay [4], 11.1%; in assay [5], 11.6%; in assay [6] it was -1.05%.

Regarding `Nc1nnc2nc(C3(c4nc5nnc(N)n5[nH]c4=O)CCCC3=O)c(=O)[nH]n12`, the growth inhibition in assay [1] is 13.4%; in assay [2], -10.8%; in assay [3], -8.7%; in assay [4], 3.45%; in assay [5], 4.6%; in assay [6], 16.2%.

With `NC1CCC(C2CCC(N)CC2)CC1` (stereo unspecified), the growth inhibition in assay [1] is 17.1%; in assay [2], 20.6%; in assay [3], 3.7%; in assay [4], -53%; in assay [5], -6.45%; in assay [6], -13.7%.

As for `Cc1cc(C)nc(NS(=O)(=O)c2ccc(NC(=O)c3cccc4c(Nc5ccc(S(=O)(=O)Nc6nc(C)cc(C)n6)cc5)c5ccc(Cl)cc5nc34)cc2)n1`, the growth inhibition in assay [1] is 27.4%; in assay [2] it was 35.7%; in assay [3] it was 24.3%; in assay [4], 33%; in assay [5], 19.6%; in assay [6] it was 30.7%.

For `O=c1[nH]cnc2nc(N3CCOCC3)sc12`, the growth inhibition is -15.7% in assay [1]; -4.6% in assay [2]; -1.7% in assay [3]; -5.8% in assay [4]; -6.5% in assay [5]; -4.65% in assay [6].

On to `CC1(C)OCC[C@@H]1[Si](C)(C)C`, for which the growth inhibition in assay [1] was 17.6%; in assay [2] it was 21.6%; in assay [3] it was 14.2%; in assay [4], 2.8%; in assay [5], -3.45%; in assay [6], -19.6%.

Turning to `COC(=O)c1ccccc1NC(=O)c1c(-c2ccccc2Cl)noc1C`, the growth inhibition in assay [1] was 72% (active); in assay [2], 67.8%; in assay [3], 88.6% (active); in assay [4] it was 46.9%; in assay [5], 77.2% (active); in assay [6], 54.9%.

Take `Cc1ccc(NC(=O)CCS)cc1`: the growth inhibition in assay [1] is -1.75%; in assay [2], -25.9%; in assay [3], 9.5%; in assay [4] it was 2.1%; in assay [5] it was -13.2%; in assay [6], 15.9%.

`CCOC(OCC)C(=O)NC(Cc1ccccc1NC(=O)c1ccccc1)c1ccc2c(c1)OCO2` (stereo unspecified): the growth inhibition in assay [1] is 35.6%; in assay [2], -1.05%; in assay [3] it was 3.9%; in assay [4] it was 4.8%; in assay [5], 3.25%; in assay [6] it was 21.4%.

For `CCCCCCCCCCCC[N+](C)([O-])CCCCCC[N+](C)([O-])CCCCCCCCCCCC` (stereo unspecified), the growth inhibition in assay [1] is 96.2% (active); in assay [2] it was 98.7% (active); in assay [3], 97.8% (active); in assay [4], 96.5% (active); in assay [5] it was 96.5% (active); in assay [6] it was 97% (active).

For the compound `Cc1ccc(C(=O)O)c(/C=C2\Cc3cc(C)cc(C)c3C2=O)c1`, the growth inhibition in assay [1] was 21.1%; in assay [2], 14.8%; in assay [3], 24.6%; in assay [4] it was 16.6%; in assay [5] it was 9.85%; in assay [6], 29.7%.

`COc1ccc2nc(C(=O)c3ccccc3)c(C)cc2c1`: the growth inhibition was 8.4% in assay [1]; -28.5% in assay [2]; -10.7% in assay [3]; 1.8% in assay [4]; -10.9% in assay [5]; -13.2% in assay [6].

Consider `Cc1ccc(/C=C(/c2ccccc2)C(CC(=O)O)C(=O)O)cc1` (stereo unspecified), for which the growth inhibition is -4.75% in assay [1]; -11.3% in assay [2]; -6.85% in assay [3]; -44.7% in assay [4]; -6.35% in assay [5]; -14.5% in assay [6].

For the compound `CC(O)(c1ccccc1)c1ccccc1`, the growth inhibition is -13.3% in assay [1]; -1.75% in assay [2]; -25.6% in assay [3]; -16.8% in assay [4]; -2.3% in assay [5]; -33.3% in assay [6].

Take `CCC(=O)c1ccc(OC)cc1OC`: the growth inhibition is -13.6% in assay [1]; 1.25% in assay [2]; -4.8% in assay [3]; -2.05% in assay [4]; 4.4% in assay [5]; -20.1% in assay [6].

As for `Cc1cc(OC(=O)c2c(-c3c(Cl)cccc3Cl)noc2C)n(-c2ccc(NC(=O)c3c(-c4c(Cl)cccc4Cl)noc3C)cc2)n1`, the growth inhibition is 36.8% in assay [1]; 24.8% in assay [2]; 19.7% in assay [3]; 13% in assay [4]; 28.1% in assay [5]; 25.9% in assay [6].

As to `C=CCCCCCCCCCCCCCCCC`, the growth inhibition in assay [1] is -24%; in assay [2], -49%; in assay [3] it was -23.1%; in assay [4], -13.2%; in assay [5], -27.6%; in assay [6], -9.2%.

For `N#CC(c1ccccc1)c1ccc(C(c2ccccc2)(c2ccccc2)C(C#N)c2ccccc2)cc1` (stereo unspecified), the growth inhibition is 17.4% in assay [1]; 8.55% in assay [2]; 13.9% in assay [3]; 19.3% in assay [4]; -4.8% in assay [5]; 5.1% in assay [6].

For `C[N+]1(CCN=C=NC2CCCCC2)CCOCC1`, the growth inhibition in assay [1] is -11.9%; in assay [2] it was 10.8%; in assay [3] it was 16.9%; in assay [4] it was -12.2%; in assay [5], 17.9%; in assay [6], 14.4%.

As for `COc1cc2ccc(Cc3nccc4cc(OC)c(OC)cc34)cc2cc1OC`, the growth inhibition in assay [1] is 98.4% (active); in assay [2], 98.5% (active); in assay [3], 99% (active); in assay [4], 91% (active); in assay [5] it was 97% (active); in assay [6], 98.2% (active).

In the case of `O=NC1C(Br)C2CC1C1C(Br)C(Br)CC21` (stereo unspecified), the growth inhibition in assay [1] is 4.45%; in assay [2], 5.95%; in assay [3], 13.3%; in assay [4] it was 0.15%; in assay [5], -1.2%; in assay [6], 6.7%.

In the case of `CCCCCCCCCC=O`, the growth inhibition in assay [1] was -2.05%; in assay [2] it was 8%; in assay [3], -11.5%; in assay [4], 10.6%; in assay [5], 23.7%; in assay [6], 6.8%.

Turning to `CCOC(=O)c1nc2ccccc2c(=O)[nH]1`, the growth inhibition in assay [1] was -1.85%; in assay [2], -5%; in assay [3], 1.5%; in assay [4], -32.9%; in assay [5], -8.6%; in assay [6], -2.5%.

Take `CC1=C/C(O)CC(=O)Cc2nc(co2)C(=O)N2CCC=C2C(=O)OC(C(C)C)C(C)/C=C\C(=O)NC/C=C\1` (stereo unspecified): the growth inhibition was 39.5% and -2.6% in assay [1]; -11.6% and 18.7% in assay [2]; 22.7% and 0.6% in assay [3]; 13.9% and 5.6% in assay [4]; 37.5% and -3% in assay [5]; 35.2% and 2.2% in assay [6].

Regarding `CCN(CC)CCOc1ccc(N2C(=O)c3cc(OC)c(OC)cc3C2=O)cc1`, the growth inhibition in assay [1] was -23.4%; in assay [2], -19%; in assay [3] it was -14.9%; in assay [4] it was 5.25%; in assay [5], -32.1%; in assay [6] it was -34.5%.

Consider `Cc1ccc(C(N)=O)cc1N=NN(C)C`, for which the growth inhibition in assay [1] was -25.8%; in assay [2], -39.4%; in assay [3], -56.9%; in assay [4], 1.55%; in assay [5], -16.6%; in assay [6], -24.4%.

For `O=C(O)/C=C/c1ccc(OS(=O)(=O)O)cc1`, the growth inhibition in assay [1] is -12.6%; in assay [2], -31.4%; in assay [3] it was -14.9%; in assay [4], 7.8%; in assay [5], -9.8%; in assay [6], -7.4%.

In the case of `CC(=O)CCC(C)C1CCC2C3CCC4CCCCC4(C)C3CCC12C` (stereo unspecified), the growth inhibition in assay [1] was 7.4%; in assay [2], -3.05%; in assay [3], -7.75%; in assay [4] it was 13.8%; in assay [5], -2.15%; in assay [6], -1.8%.
